Shown are actives, neighbours in structure and some others; about 7.3% of the full set was active somewhere.
Rab9 prom act – qHTS Assay for Rab9 Promoter Activators | Huh7 Rab9 promoter-luciferase reporter, luminescence, 24 h | Potency, µM (top dose mostly 9.22 µM), without a hit: at the highest dose activation, negative = inhibition, actives largely listed as activators | hit rate 2.8% among 320,000; also: % of control where 0% means no effect; nearly all actives have a fitted effect of over 60% in size
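Cells were plated at 1500 per well in reduced-serum medium with 10% FBS and left 2 h. Compound in DMSO was then added for 24 h at 37 °C. Reporter signal was read by luminescence after 10 min with luciferase detection reagent.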
ELG1 genotox – qHTS screen for small molecules that induce genotoxicity in human embryonic kidney (HEK293T) cells expressing luciferase-tagged ELG1 | AID 504466, 2011 | HEK293T ELG1-luciferase reporter, luminescence, 16 h | hit rate 1.3% among 330,000 | Potency, µM (highest dose often 46 µM), for the others: top-dose activity change, positive = activation, actives largely listed as activators; also: % of control where 0% means no effect; nearly all actives have a fitted effect of over 60% in size
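HEK293T cells expressing luciferase-tagged ELG1 were treated with compound or DMSO for 16 hr at 37°C. Luciferase activity was then read after 30 min with ONE-Glo at room temperature; rising signal flags genetic stress.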
p53 reactivation – qHTS assay for re-activators of p53 using a Luc reporter; hit rate 0.063% among 320,000; AID 504706, 2011; H1299 p53-A138V BP100-luciferase reporter, luminescence, 24 h; Potency, µM (series often up to 92.2 µM), without a hit: top-dose activity change, positive = activation, actives largely listed as activators; also: % of control where 0% means no effect; nearly all actives have a fitted effect of over 45% in size
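H1299 (p53-null), stable ts p53-A138V + BP100-Luc; 1000 cells/well, Opti-MEM/10% FBS; cpd 4 pt, 1:5; 24 h, 37 deg C, 5% CO2; detection reagent 10 min RT; luminescence.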
NPC1 promoter act – qHTS Assay for NPC1 Promoter Activators; Huh7 NPC1 promoter luciferase reporter, 24 h; Potency, µM (series often up to 9.22 µM), for the others: at the top dose activation, hits mostly activators; hit rate 2.4% among 320,000; AID 485313, 2010; also: % of control where 0% means no effect; nearly all actives have a fitted effect of over 60% in size
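In 1536-well qHTS, Huh7 cells harboring an NPC1 promoter–luciferase construct received compound for 24 h; activation was quantified by luminescence following luciferase reagent addition.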
FLuc counter – qHTS profiling assay for firefly luciferase inhibitor/activator using purifed enzyme and Km concentrations of substrates (counterscreen for miR-21 project) | Luciferin 4-monooxygenase (Photinus pyralis), P08659 | purified FLuc, Km substrates, luminescence inhibition | Potency, µM (top dose mostly 57.5 µM), without a hit: top-dose activity change, negative = inhibition, most hits filed as inhibitors | hit rate 6.9% among 360,000;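 also: plate controls were vehicle for no effect and reference inhibitor for full effect; nearly all actives have a fitted effect of over 55% in size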
Target sequence (P08659 whole entry, looked up): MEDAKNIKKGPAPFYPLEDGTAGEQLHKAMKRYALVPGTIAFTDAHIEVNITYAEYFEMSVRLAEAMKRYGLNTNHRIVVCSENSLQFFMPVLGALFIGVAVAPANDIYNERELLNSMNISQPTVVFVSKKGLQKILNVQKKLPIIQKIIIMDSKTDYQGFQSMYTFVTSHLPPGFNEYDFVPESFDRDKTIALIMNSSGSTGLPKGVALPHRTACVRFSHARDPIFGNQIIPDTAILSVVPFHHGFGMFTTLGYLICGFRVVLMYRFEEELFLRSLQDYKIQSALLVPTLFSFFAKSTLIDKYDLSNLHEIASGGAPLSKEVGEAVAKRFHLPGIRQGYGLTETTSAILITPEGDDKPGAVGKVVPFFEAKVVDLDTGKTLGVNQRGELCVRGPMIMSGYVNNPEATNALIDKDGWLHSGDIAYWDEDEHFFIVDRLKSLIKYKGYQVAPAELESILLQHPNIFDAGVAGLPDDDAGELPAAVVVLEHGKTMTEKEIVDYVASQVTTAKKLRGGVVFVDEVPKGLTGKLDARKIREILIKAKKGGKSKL
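Biochemical qHTS of compounds, final roughly 60 µM downward over six points, against 10 nM purified firefly luciferase using Km concentrations of substrates (10 uM D-luciferin, 10 uM ATP) in Tris acetate pH 7.5 buffer; luminescence output.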
SMN2 splice enh – qHTS Assay for Enhancers of SMN2 Splice Variant Expression. AID 1458, 2008. hit rate 2.8% among 210,000. HEK293 SMN2-luciferase splicing reporter, luminescence, 30-36 h. Potency, µM (doses to about 46.1 µM), inactives show top-dose activity change, positive = activation, hits mostly activators; also: % of control where 0% means no effect; nearly all actives have a fitted effect of over 55% in size
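qHTS luciferase splicing reporter: luminescence rises when SMN2 exon 7 is included in transfected HEK293 cells. Compound exposure lasted 30-36 h at 37C, with 4.5 mM final sodium butyrate as control, followed by a ONE-Glo read.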
* hit, by the source's call; ? = inconclusive; / = no result shown; ! = not active in a repeat; [ ] = remark or other dose. Calls follow the shape of the dose curve; as a rule, active = well fitted curve in the direction sought with a large enough effect; inconclusive = small, poorly fitted or top-dose-only effect, or another doubt; inactive = no such curve, though single readings can be large; an effect the other way counts as inactive or inconclusive. Potency is read from the fitted curve at half-maximal effect.

SMILES	Rab9 prom act	ELG1 genotox	p53 reactivation	NPC1 promoter act	FLuc counter	SMN2 splice enh
C=CCNC(=O)C1CCN(c2nc(C)cc(-c3ccccc3)n2)CC1	3.5µM*	?	21%	3.5µM*	19µM*	8.9µM*
O=c1cc(-c2ccccc2)nc2nc(SCc3ccccc3)[nH]n12	8%	12%	9%	1%	27µM*	6%
CC1(C)OC2CC3C4CCC5=CC(=O)C=C[C@@]5(C)[C@]4(F)C(O)C[C@@]3(C)[C@]2(C(=O)CO)O1 (some centres undefined)	/	/	/	/	/	11%
COC(=O)[C@@H]1O[C@@H](SCCN)[C@@H](O)[C@H](O)[C@H]1O	/	/	/	/	/	1%[9.22 µM]
c1ccc2c(CCNc3ncnc4nc[nH]c34)c[nH]c2c1	-13%	-6%	?	-15%	?	-32%
O=C(NC1=NCCS1)c1ccc(Cl)c(S(=O)(=O)N2CCOCC2)c1	0%	6%	3%	1%	1%	?
COc1ccccc1-c1noc(CSc2nnc(Cc3ccccc3)n2-c2ccc(C)c(C)c2)n1	/	/	/	/	-21%	2%
O=C(N/N=C/c1cccs1)c1ccc2ccccc2c1	?	16%	3%	1%	11µM*	/
Brc1cccc(-c2n[nH]c(-c3ccccc3)n2)c1	3.5µM*	2.3µM*	?	6.3µM*	3µM*	10µM*
CCNS(=O)(=O)c1ccc(NC(=O)Nc2ccccc2OC)cc1	-1%	8%	0%	2%	17µM*	/
CC(C)(C)c1ccc(-c2noc(CCC(=O)N3CCOCC3)n2)cc1	1.8µM*	?	9%	?	2.4µM*	?
Cc1nc2cc(-c3ccccc3)nn2c(N)c1-c1ccccc1	0.63µM*	1.8µM*	95%	1µM*	/	/
O=C(Nc1ccn(-c2ccccc2)n1)c1ccccc1Br	27%	?	?	?	?	16µM*
COCc1cc(C)nc2sc(C(=O)Nc3cccc(OC)c3)c(N)c12	3.2µM*	?	-4%	2.2µM*	8.5µM*	/
CCOC(=O)Cc1c(C)nc2c(-c3ccccc3)c(C)nn2c1C	0%	0%	3%	-2%	21µM*	-11%
CC(=O)Nc1ccc(C(=O)Nc2cccc(-c3cnc4ccccc4n3)c2)cc1	1%	17%	4%	-16%	0%	-21%
CSc1ccc(CNC(=O)Cc2ccc(NC(=O)C3=C(C)OCCS3)cc2)cc1	?	13µM*	?	-1%	1.3µM*	/
Cc1nnc(NCCc2ccccc2)c2ccccc12	1.4µM*	9.2µM*	?	1.6µM*	7.6µM*	/
COc1ccc(/C=C/C(=O)Nc2ccc3nc(N4CCC(C)CC4)cc(C)c3c2)cc1OC	/	/	/	/	-7%	-2%
CCN(CC)c1ccc(C(=O)NC(=S)N2CCN(Cc3ccc4c(c3)OCO4)CC2)cc1	1%	-3%	6%	0%	21µM*	12%
Cc1c(NC(=S)NC(=O)c2cc3ccccc3o2)cccc1C(=O)O	1.8µM*	-2%	-2%	4µM*	?	/
Cc1c(NC(=O)Nc2cccs2)cccc1[N+](=O)[O-]	-9%	-10%	-1%	-25%	-17%	-34%
O=C(NCC1CCCO1)c1ccccc1 (centres undefined)	/	/	/	/	0%	2%
Cc1ccc(S(=O)(=O)NCCc2nnc3ccc(SCc4ccccc4F)nn23)cc1	/	/	/	/	-9%	/
CCN(c1ccccc1)S(=O)(=O)c1nnc(NC(=O)c2ccco2)s1	0%	-1%	5%	2%	0.21µM*!	/
SMILES	Rab9 prom act	ELG1 genotox	p53 reactivation	NPC1 promoter act	FLuc counter	SMN2 splice enh
O=C(Nc1ccc(Nc2ccccc2)cc1)c1ccccc1F	?	?	-12%	?	12µM*	/
COc1ccc(C2=NN3C(C2)c2ccccc2OC32C(=O)N(C)c3ccccc32)cc1 (centres undefined)	4%	15µM*	?	3%	11µM*	4%
COc1ccc(-c2nn(-c3ccccc3)cc2/C=N/NC(=O)c2ccc(Br)o2)cc1	1%	-17%	1%	-4%	?	-22%
O=S1(=O)N=C2CCCCCN2C(c2ccc(Br)cc2)N1 (centres undefined)	3%	-2%	4%	-1%	-2%	-8%
COC(=O)C1=C(C(=O)OC)[C@@H]2Nc3ccccc3[C@@]23C[C@@H](C(=O)OC)N(S(=O)(=O)c2ccc(C#N)cc2)C3=N1	/	/	/	/	/	-2%[9.22 µM]
C=CCOc1c(/C=N\NC(N)=O)cccc1OC	0%	1%	-2%	-9%	-1%	/
C=CCN(C(=O)C1CSC2(C)CCC(=O)N12)c1nc(-c2ccccc2)cs1 (centres undefined)	7%	18µM*	-4%	1%	-1%	/
Cn1c(/C=N/NC(=O)c2ccccc2)nc2ccccc21	12%	3%	6%	12%	-14%	-17%
Cc1cc(C(=O)CN2C(=O)NC3(CCCc4ccccc43)C2=O)c(C)n1Cc1ccco1 (centres undefined)	9%	?	10%	1%	?	/
CCCc1ccc(-c2ccc(/C=C/C(=O)O)cc2)nc1	-28%	8%	-2%	-25%	0.54µM*	-70%
COc1ccc(C2CC(=O)c3ccccc3O2)cc1 (centres undefined)	?	?	?	?	15µM*	-5%
CCCn1cc(S(=O)(=O)c2cc(C)ccc2C)c(=O)c2cc(F)c(N3CCOCC3)cc21	/	/	/	/	-5%	/
Cc1ccc(NC(=O)CN2C=NS(=O)(=O)c3ccccc32)cc1	/	/	/	/	-1%	/
N/C(=N\OC(=O)COc1ccc(Br)cc1Cl)c1cccnc1	?	?	?	?	8.5µM*	18µM*
C/C(=N\O)c1ccc2c3c([nH]c2c1)CCCC3	?	?	?	?	11µM*	?
CCc1ccc(NC(=O)C(CC)n2c(=O)c(-c3ccccc3NC(C)=O)nc3ccccc32)cc1 (centres undefined)	/	/	/	/	-6%	/
COc1ccc(-c2nc3c4ccccc4ccn3c2CN2CCOCC2)cc1OC	14%	?	12%	-1%	?	/
Cc1ccc(/C=C2\SC(N3CCCC3)=NC2=O)cc1	17%	14%	-2%	12%	?	-12%
CCCSc1nsc(NC(=O)CCC)n1	1.4µM*	8%	26%	2.8µM*	12µM*	5µM*
COc1ccc2cc3cc(C(=O)N4CCN(c5ccccc5)CC4)oc3nc2c1	-1%	-1%	1%	-1%	?	-41%
c1ccc(-c2nc(-c3nccc4ccccc34)oc2-c2ccccc2)cc1	3.2µM*	?	20%	?	6µM*	/

Assay outcomes as filed in PubChem.
